Assay [1] concerns Wnt5a (protein binding on small-molecule microarray). The experiment in a line: Wnt5a binders on small-molecule microarray, primary screen, biophysical, 635/667 nm fluorescence (AID 1142).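 Also: fluorescence read at 667 nm with signal to noise per printed feature.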 The settings on record: 635 nm fluorescence, higher = more signal.
The nature of assay [2]: cell viability in Huh7 cells, primary screen, cytotoxicity control for HCV replication inhibitor project, CellTiter-Glo luminescence, basal, 48 h (AID 1143).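 Also: Huh7 hepatoma cells carrying a hepatitis C replication reporter with no stimulus; test concentration not given here.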 The settings on record: Huh7 HCV replicon, higher = more signal, called active from +8 up or from −8 down. (In general: In ATP-based viability assays light output follows the ATP content of the culture.)
Assay [3] in a line: P. aeruginosa biofilm formation inhibitors, primary screen, PAO1 strain, BacTiter-Glo luminescence, LB-PBS (AID 1144). The note with it: 12 h, higher = more signal.
The nature of assay [4]: CREB reporter modulators without forskolin, primary screen, cell-based, PC12, CRE-LacZ reporter, unstimulated (AID 1145). The settings on record: no forskolin, luminescence, 4.5 h, higher = more signal, called active from +8 up or from −8 down.
Assay [5] in a line: CREB reporter modulators under forskolin, primary screen, cell-based, PC12, CRE-LacZ reporter, forskolin-stimulated (AID 1146).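 Also: PC12 cells with 6xCRE LacZ reporter stimulated by forskolin 10 µM; beta-galactosidase reporter signal reflecting CREB driven transcription.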 The note with it: luminescence, 4.5 h, higher = more signal, called active from +8 up or from −8 down.
In assay [6] the target is Streptavidin (Streptomyces avidinii) (UniProt P22629). The experiment in a line: streptavidin binders on small-molecule microarray, primary screen, artefact control for SMM compound annotation, biophysical, 635/667 nm fluorescence (AID 1147).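 Also: signal reflects streptavidin binding to arrayed compounds as a control protein.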 The note with it: streptavidin binding, higher = more signal.
Sequence of Streptavidin (Streptomyces avidinii) (P22629 whole entry, looked up): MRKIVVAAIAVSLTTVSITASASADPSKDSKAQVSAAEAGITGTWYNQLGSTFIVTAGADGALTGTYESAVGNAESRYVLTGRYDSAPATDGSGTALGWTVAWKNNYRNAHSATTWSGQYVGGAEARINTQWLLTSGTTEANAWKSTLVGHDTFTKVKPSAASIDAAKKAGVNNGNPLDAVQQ
Assay [7] is described as follows: small-molecule binders of probe aInhba, primary screen, biochemical, small-molecule microarray, 635/667 nm fluorescence (AID 1148).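 Also: score merges 667nm spot fluorescence with signal-to-noise for antibody binding to printed compounds.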 The note with it: higher = more signal.
Assay [8] deals with Torsin-1A (Homo sapiens) (UniProt O14656). The experiment in a line: torsin A binders from cell lysate, primary screen, small-molecule microarray, wild-type, 635/667 nm (AID 1149). The note with it: COS7 hTOR1A-WT lysate, 635 nm fluorescence, higher = more signal.
Sequence of Torsin-1A (Homo sapiens) (O14656 whole entry, looked up): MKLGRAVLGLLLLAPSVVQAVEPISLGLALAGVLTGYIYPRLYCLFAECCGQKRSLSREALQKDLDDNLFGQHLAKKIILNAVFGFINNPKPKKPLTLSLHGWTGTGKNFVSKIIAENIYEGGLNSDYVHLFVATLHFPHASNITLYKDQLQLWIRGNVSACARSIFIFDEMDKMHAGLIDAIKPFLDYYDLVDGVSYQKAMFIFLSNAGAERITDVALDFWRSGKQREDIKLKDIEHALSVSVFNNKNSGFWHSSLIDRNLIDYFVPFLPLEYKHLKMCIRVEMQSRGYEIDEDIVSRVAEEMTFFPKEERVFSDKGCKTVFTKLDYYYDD
The target is the same in assay [9]. The experiment in a line: small-molecule binders of mutant TOR1A in lysate, primary screen, cell lysate, small-molecule microarray, COS7 lysate, 635/667 nm fluorescence (AID 1150).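 Also: score pools 667 nm emission and signal to noise measuring lysate protein binding.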 The note with it: COS7 hTOR1A mutant lysate, 635 nm fluorescence, higher = more signal.
Assay [10] has as its system Sonic hedgehog protein (Shh). As to the kind of experiment: small-molecule binders of Shh protein, primary screen, biochemical, small-molecule microarray, 635/667 nm fluorescence (AID 1151).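 Also: Shh protein binding to compounds spotted on small-molecule microarray slides; score combines spot fluorescence intensity with signal-to-noise across triplicate slides.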 The settings on record: small-molecule microarray binding, 635 nm fluorescence; higher = more signal.
The nature of assay [11]: E. coli DRC41 culture turbidity changes, primary screen, E. coli filamentation inducer project, strain DRC41, OD650, 48 h (AID 1152).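 Also: E. coli MC1000 strain DRC41 lacking acrAB efflux pump and sulA.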 The note with it: E. coli DRC41 (acrAB sulA), higher = more signal, called active from +8 up or from −8 down.
Assay [12] in a line: small-molecule binders of probe aLefty1, primary screen, biochemical, small-molecule microarray, 635/667 nm fluorescence (AID 1153).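 Also: score merges spot fluorescence with signal-to-noise ratio from the scanned slide images.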 The note with it: higher = more signal.
Assay [13] is described as follows: PSAC antagonists in infected red cells, primary screen, cell-based, P. falciparum Indochina, OD700, 1 h (AID 1154). The settings on record: P. falciparum Indochina infected RBC osmotic lysis, higher = more signal, called active from +8 up or from −8 down.
Assay [14] in a line: PSAC antagonists in infected red cells, primary screen, cell-based, P. falciparum Indochina, OD700, 2 h (AID 1155).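 Also: lysis reports solute entry through the parasite surface anion channel PSAC; channel blockers reduce lysis of infected cells.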 The settings on record: P. falciparum Indochina infected erythrocytes, osmotic lysis OD700; higher = more signal, called active from +8 up or from −8 down.
Assay [15] in a line: osmotic lysis modulators in infected erythrocytes, primary screen, PSAC antagonist project, cell-based, P. falciparum Indochina, OD700, 3 h (AID 1156). The note with it: higher = more signal, called active from +8 up or from −8 down.
The nature of assay [16]: PSAC antagonists in infected red cells, primary screen, cell-based, P. falciparum Indochina, OD700, 18 h (AID 1157). The settings on record: P. falciparum Indochina infected erythrocytes, osmotic lysis OD700, 18 h; higher = more signal, called active from +8 up or from −8 down.
The nature of assay [17]: modulators of S6 phosphorylation in cells, primary screen, cell-based, A549, cytoblot, luminescence, serum-stimulated (AID 1158).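 Also: serum-stimulated A549 lung adenocarcinoma cells; signal is phosphorylated S6 detected by cytoblot immunostaining with HRP secondary.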 The note with it: A549 phospho-S6 cytoblot, 5 h, higher = more signal.
Assay [18] deals with NADPH oxidase 2 (Homo sapiens) (UniProt P04839). The experiment in a line: NOX2-dependent H2O2 signal modulators, primary screen, NOX inhibitor project, cell-based, HEK293-NOX2, PMA-stimulated, Amplex Red fluorescence (AID 1159). Also: test concentration not given here. The settings on record: 45 min, higher = more signal, called active from +8 up or from −8 down.
Sequence of NADPH oxidase 2 (Homo sapiens) (P04839 whole entry, looked up): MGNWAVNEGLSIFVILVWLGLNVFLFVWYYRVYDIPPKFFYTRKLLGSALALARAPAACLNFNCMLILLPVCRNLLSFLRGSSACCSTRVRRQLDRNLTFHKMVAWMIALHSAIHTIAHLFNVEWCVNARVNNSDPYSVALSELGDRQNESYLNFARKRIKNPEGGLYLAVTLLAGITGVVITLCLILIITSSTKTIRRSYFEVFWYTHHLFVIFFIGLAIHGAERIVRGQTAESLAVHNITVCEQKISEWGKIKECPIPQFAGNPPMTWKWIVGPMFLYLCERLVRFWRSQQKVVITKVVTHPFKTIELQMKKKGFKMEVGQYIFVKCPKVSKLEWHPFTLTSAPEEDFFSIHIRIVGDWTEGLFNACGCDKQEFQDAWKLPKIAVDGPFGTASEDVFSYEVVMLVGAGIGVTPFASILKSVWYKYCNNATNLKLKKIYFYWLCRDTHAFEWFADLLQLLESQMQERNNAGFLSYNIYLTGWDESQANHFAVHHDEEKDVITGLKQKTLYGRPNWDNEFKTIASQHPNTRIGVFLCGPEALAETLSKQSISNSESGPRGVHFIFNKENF
The target of assay [19] is NADPH oxidase 4 (Homo sapiens) (UniProt Q9NPH5). The experiment in a line: NOX4-dependent H2O2 signal modulators, primary screen, NOX inhibitor project, cell-based, HEK293-NOX4, tetracycline-induced, Amplex Red fluorescence (AID 1160). The note with it: 45 min, higher = more signal, called active from +8 up or from −8 down.
Sequence of NADPH oxidase 4 (Homo sapiens) (Q9NPH5 whole entry, looked up): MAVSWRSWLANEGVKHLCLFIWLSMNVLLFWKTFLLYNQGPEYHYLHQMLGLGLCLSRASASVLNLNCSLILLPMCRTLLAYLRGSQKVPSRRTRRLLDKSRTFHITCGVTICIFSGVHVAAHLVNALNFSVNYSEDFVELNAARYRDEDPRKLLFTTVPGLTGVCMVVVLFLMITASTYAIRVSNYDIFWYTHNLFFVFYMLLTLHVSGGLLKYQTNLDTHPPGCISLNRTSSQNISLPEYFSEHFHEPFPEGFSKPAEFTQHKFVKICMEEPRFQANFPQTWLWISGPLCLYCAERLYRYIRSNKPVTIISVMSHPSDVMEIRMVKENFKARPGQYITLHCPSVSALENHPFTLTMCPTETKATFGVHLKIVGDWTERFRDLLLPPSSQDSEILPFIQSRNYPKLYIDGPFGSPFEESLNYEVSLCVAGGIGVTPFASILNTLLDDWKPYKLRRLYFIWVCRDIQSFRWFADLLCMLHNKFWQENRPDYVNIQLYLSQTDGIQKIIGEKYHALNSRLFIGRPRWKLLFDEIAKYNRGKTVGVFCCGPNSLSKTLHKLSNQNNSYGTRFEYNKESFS
Assay [20] addresses NADPH oxidase 5 (Homo sapiens) (UniProt Q96PH1). As to the kind of experiment: NOX5-dependent H2O2 signal modulators, primary screen, NOX inhibitor project, cell-based, HEK293-NOX5, Amplex Red fluorescence (AID 1161). The note with it: HEK293-NOX5, ionomycin, 45 min, higher = more signal.

The source made the active and inactive calls. Unless noted, no rule for the calls is given here.

Sequence of NADPH oxidase 5 (Homo sapiens) (Q96PH1 whole entry, looked up): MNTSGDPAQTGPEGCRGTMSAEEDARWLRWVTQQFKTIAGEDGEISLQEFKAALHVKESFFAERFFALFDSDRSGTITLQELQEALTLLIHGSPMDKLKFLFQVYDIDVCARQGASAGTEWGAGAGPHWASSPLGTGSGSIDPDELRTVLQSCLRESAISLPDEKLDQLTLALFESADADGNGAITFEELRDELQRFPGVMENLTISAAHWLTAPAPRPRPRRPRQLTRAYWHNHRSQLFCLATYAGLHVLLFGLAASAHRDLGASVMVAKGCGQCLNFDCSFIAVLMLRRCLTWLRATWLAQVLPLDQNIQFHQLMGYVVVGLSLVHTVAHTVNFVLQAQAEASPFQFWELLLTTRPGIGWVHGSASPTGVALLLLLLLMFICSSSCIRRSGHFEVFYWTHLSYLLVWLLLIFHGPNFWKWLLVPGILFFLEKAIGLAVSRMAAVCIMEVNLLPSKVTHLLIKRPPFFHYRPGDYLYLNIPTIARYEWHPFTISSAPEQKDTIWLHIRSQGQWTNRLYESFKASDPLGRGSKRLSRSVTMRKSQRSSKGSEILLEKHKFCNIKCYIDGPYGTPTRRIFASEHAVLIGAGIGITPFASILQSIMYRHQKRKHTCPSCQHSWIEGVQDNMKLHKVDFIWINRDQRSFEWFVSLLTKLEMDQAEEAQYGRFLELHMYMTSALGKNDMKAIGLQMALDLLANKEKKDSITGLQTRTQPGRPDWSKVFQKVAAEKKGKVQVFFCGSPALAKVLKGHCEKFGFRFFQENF

`CON=C1c2cc(OC)ccc2O[C@H](c2cccc(OC)c2)[C@H]1O`: the composite z-score was -0.038 in assay [1]; 0.431 in assay [6]; -0.016 in assay [7]; 0.195 with Torsin-1A (Homo sapiens) [8]; 0.517 in the assay with Torsin-1A (Homo sapiens) [9]; 0.755 in assay [10]. This compound had a composite z-score in [12] of -0.0061. Moreover, the z-score in [2] was -3.45 (inactive); in [3], -0.243 (inactive); in assay [4], -0.0731 (inactive); in assay [5], -0.206 (inactive); in assay [11] it was 0.788 (inactive); in [13] it was 3.04 (inactive). Further, the z-score in assay [14] is 0.72 (inactive); in assay [15] it was -0.241 (inactive); in [16], 0.245 (inactive); in [17], 0.686; in [18], -0.837 (inactive); in assay [19], -0.406 (inactive). This compound showed a z-score in assay [20] of -0.175.

As for `CC(CCN1CCCc2nc(C)c(C)cc21)=NO[C@H](C)c1cn([C@@H]2COC[C@H]2O)nn1`, the composite z-score in assay [1] stood at 0.395; in [6], 0.764; in [7], 0.0906; in the assay with Torsin-1A (Homo sapiens) [8], 1.47; with Torsin-1A (Homo sapiens) [9], 2.3; in [10], 0.979. The compound also registered a composite z-score in [12] of 0.184. Moreover, the z-score in [2] is 0.0307 (inactive); in assay [3], 0.392 (inactive); in [4], -1.12 (inactive); in assay [5], -0.181 (inactive); in assay [11] it was 0.686 (inactive); in assay [13] it was 1.65 (inactive). For the same compound, the z-score was 0.763 (inactive) in assay [14]; 0.09 (inactive) in [15]; 0.564 (inactive) in [16]; -0.607 in [17]; -0.61 (inactive) in assay [18]; -0.259 (inactive) in assay [19]. In addition, the z-score in assay [20] was determined as 0.371.

Regarding `CCOC(=O)[C@H](Cc1ccccc1)NC(=O)CCC1CC(OC(=O)NCCc2ccc(F)cc2)CC2(CCCC(COC(=O)NCc3cccc(C(F)(F)F)c3)O2)O1` (stereo not given in full), the composite z-score in [1] was 0.011; in assay [6] it was 0.899; in assay [7] it was -0.101; with Torsin-1A (Homo sapiens) [8], 0.386; with Torsin-1A (Homo sapiens) [9], 0.376; in assay [10] it was 1.48. The compound further yielded a composite z-score in assay [12] of 0.0834. In addition, the z-score was -2.08 (inactive) in assay [2]; 0.885 (inactive) in assay [3]; -0.162 (inactive) in [4]; -0.605 (inactive) in [5]; 0.048 (inactive) in assay [11]; -1.14 (inactive) in assay [13]. Besides, the z-score in assay [14] is 0.277 (inactive); in assay [15] it was -0.017 (inactive); in assay [16] it was 0.344 (inactive); in [17], -0.354; in [18], 0.575 (inactive); in [19] it was 0.488 (inactive). The z-score in assay [20] worked out at 0.837.

As to `CO[C@H]1COC(=O)[C@H](C)COC(=O)[C@H](C)NC(=O)CC=C[C@H]1C`, the composite z-score in assay [1] is 0.108; in assay [6] it was -0.237; in assay [7], -0.0762; in the assay with Torsin-1A (Homo sapiens) [8], 1.26; in the assay with Torsin-1A (Homo sapiens) [9] it was 1.18; in assay [10], 1.88. For the same compound, the composite z-score in [12] is -0.101. The z-score in assay [2] was -1.34 (inactive); in [3] it was 0.598 (inactive); in [4], 0.611 (inactive); in assay [5], -0.506 (inactive); in assay [11], 0.25 (inactive); in [13], 0.212 (inactive). Moreover, the z-score in [14] is 0.0618 (inactive); in assay [15], -0.0422 (inactive); in assay [16] it was -0.186 (inactive); in assay [17], 0.0807; in assay [18], 1.67 (inactive); in assay [19], 0.299 (inactive). In addition, the z-score in [20] was -0.42.

Regarding `COC(=O)CC=C1c2ccccc2[C@H](OC)[C@H]1C`, the composite z-score was 0.0034 in [1]; -0.0324 in assay [6]; 0.0275 in [7]; 0.399 with Torsin-1A (Homo sapiens) [8]; -0.127 in the assay with Torsin-1A (Homo sapiens) [9]; 0.103 in assay [10]. Moreover, in [12], the composite z-score was -0.326. The z-score in [2] was 0.553 (inactive); in assay [3] it was 0.624 (inactive); in assay [4] it was 0.478 (inactive); in assay [5], 0.345 (inactive); in assay [11] it was 0.101 (inactive); in assay [13], 0.0311 (inactive). For the same compound, the z-score in [14] was 0.269 (inactive); in assay [15] it was -0.0239 (inactive); in assay [16], -0.0463 (inactive); in [17], -0.882; in assay [18] it was 0.457 (inactive); in assay [19], 0.644 (inactive). In addition, the z-score in assay [20] is 0.199.

The values above are taken from PubChem BioAssay.
